Measured potencies and affinities stand elsewhere. Unmarked numbers belong to inactive results.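 How the source made its calls: active means compounds lowering cell ATP signal with a fitted half-effect dose at most twice the top valid dose; inconclusive means flat curve with 30 to 70% signal loss, or bad fit; inactive means wrong direction, flat within 30%, or weaker than limit.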
Experiment: HEK293 cell cytotoxicity, dose response, cytotoxicity control, cherry-picks, set 5 (AID 1053117);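 further: more negative means greater loss of ATP signal and more cytotoxicity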
Conditions: HEK293T viability, CellTiter-Glo ATP luminescence, 72 h; series mostly up to 26 µM; activity change, negative = cytotoxicity: at the top concentration

Structure (SMILES) | activity change, negative = cytotoxicity
COC(=O)C[C@@H]1CC[C@@H]2[C@H](COc3ccc(NC(=O)Cc4cccs4)cc3C(=O)N2C)O1 | -11.8% [at 23.5 µM]
O=C(c1cccnc1)N1C[C@H]2[C@@H](c3ccccc31)[C@H](CO)N2CC1CCCC1 | -3.68% [at 23.5 µM]
C[C@@H]1CN([C@@H](C)CO)C(=O)c2cc(-c3ccccc3)cnc2O[C@H]1CN(C)C(=O)c1cccc(F)c1 | -16.9%
C[C@H](CO)N1C[C@H](C)[C@H](CN(C)Cc2ccc(-c3ccccc3)cc2)Oc2ccc(NC(=O)C3CCCCC3)cc2C1=O | -19% [at 23.5 µM]
N#C[C@@H]1[C@@H](c2ccccc2C2=CCCCC2)[C@@H](CO)N1S(=O)(=O)c1ccccc1 | -7.01% [at 23.5 µM]
CCCCNC(=O)Nc1nc2ccc(CC)cc2s1 | -9.94%
CO[C@@H]1CN(C)C(=O)c2ccc(NC(=O)c3ccc(-c4ccccc4)cc3)cc2OC[C@@H](C)NC[C@@H]1C | -18.6%
N#C[C@@H]1[C@H](c2ccccc2C2=CCCCC2)[C@H](CO)N1S(=O)(=O)c1ccccc1 | -14.8%
CC(C)(C)c1cc(Cl)c(O)c(NC(=S)NC(=O)c2cccnc2)c1 | -26.8%
C[C@@H]1CN([C@@H](C)CO)C(=O)c2cc(-c3ccccc3)cnc2O[C@@H]1CN(C)Cc1ccccc1 | -16.4%
CC1(C)Cc2c(C#N)c(SCC(=O)c3ccccc3)nc(N3CCOCC3)c2CS1 | 3.32%
CCOC(=O)C1=C(C)Nc2nc3ccccc3n2C1c1ccncc1 (stereo not drawn) | -6.47%
C[C@H](O)C#Cc1ccc2c(c1)O[C@H](CN(C)C)[C@H](C)CN([C@@H](C)CO)S2(=O)=O | -0.553%
C[C@H]1CN([C@@H](C)CO)C(=O)c2cc(NC(=O)CCCN(C)C)ccc2O[C@H]1CN(C)Cc1ccc(-c2ccccc2)cc1 | -8.58%
COc1ccccc1N(CC(=O)N(CC(C)C)CC(C)C)S(=O)(=O)c1cccs1 | -12.9%
CCCc1cc(C(=O)OC)c(NC(=O)CCC(=O)O)s1 | -10.7%
Cc1ccc(Nc2nnc(SCc3ccccc3)s2)cc1 | -6.05%

Structure (SMILES) | activity change, negative = cytotoxicity
Cc1cccc(N2CCN(S(=O)(=O)c3cn(C)cn3)CC2)c1C | 0.767%
N#C[C@H]1[C@@H](c2ccccc2C2=CCCCC2)[C@H](CO)N1S(=O)(=O)c1ccccc1 | -7.13% [at 23.5 µM]
CC(C)(C)[S@](=O)N1Cc2cc(C(=O)NCc3ccccc3F)nc(-c3cccc(-c4cncnc4)c3)c2[C@@H]1CCO | 0.126%
CO[C@H]1CN(C)C(=O)c2cc(NC(C)=O)ccc2OC[C@@H](C)N(C(=O)CN2CCOCC2)C[C@H]1C | -10.4%
Cc1ccc(S(=O)(=O)N2CC3(C)CN(S(=O)(=O)c4ccc(C)cc4)CC(C)(C2)C3=O)cc1 | -8.44%
O=c1c2cc(N3CCOCC3)ccc2[nH]c(=S)n1Cc1ccc(Cl)cc1 | -22.5%
C[C@@H]1CN([C@H](C)CO)C(=O)c2cc(-c3ccccc3)cnc2O[C@H]1CN(C)C(=O)c1cccc(F)c1 | -9.1%
CN(C)C(=O)c1ccc(-c2ccc3c(c2)[C@@H]2[C@@H](CCN2C(=O)c2ccc(F)cc2)[C@@H](CO)N3C)cc1 | -10.4%
CN(C)C(=O)c1ccc(-c2ccc3c(c2)[C@H]2[C@H](CCN2C(=O)c2ccc(F)cc2)[C@H](CO)N3C)cc1 | -0.846%
N#C[C@H]1[C@H](c2ccccc2C2=CCCCC2)[C@H](CO)N1S(=O)(=O)c1ccccc1 | -6.85%
COc1ccc([N+](=O)[O-])cc1NS(=O)(=O)c1ccc(C(=O)N2CCCC2)cc1 | -10.2%
Cc1ccc(S(=O)(=O)N2CC[C@@H]3[C@@H](CO)Nc4ccc(-c5cccc(C(=O)N(C)C)c5)cc4[C@@H]32)cc1 | -5.67%
O=C(CN1CCCC1)Nc1ccc(Oc2ccc(NC(=O)CN3CCCC3)cc2)cc1 | -22.4%
O=S(=O)(c1ccccc1F)N1CC[C@@H]2[C@H]1c1cc(-c3cccc(F)c3)ccc1N[C@@H]2CO | -2.3%
COc1ccc(-c2csc(CCn3nc(C)cc3C)n2)cc1OC | -15.6%
CCC(C)(C)NC(=O)C(OC(=O)c1ccco1)c1ccccc1OC (stereo not drawn) | -3.73%

Reference: PubChem BioAssay AID1053117 (Broad Institute, 2014)
